Results on 47 molecules are retold here after PubChem BioAssay AID2685 (National Center for Advancing Translational Sciences (NCATS), 2010).

Structures are written as SMILES. Among all 320,000 compounds or so, about 2,100 (0.66%) were called active. About 53% were inconclusive and are not listed. The call rests on the fitted dose curve; in most records, active means well fitted inhibition curve with a large enough effect in the signal ratio, with a control signal flat (not every such curve was filed as active); inconclusive means small, poorly fitted or top-dose-only effect, or effect the other way, or a change in a side signal; inactive means flat fitted curve, though single readings scatter; the % refers to the signal ratio. The list comes from a sample in which actives are over-represented; it also holds similar structures and randomly drawn compounds.
Potency means the concentration at half of the fitted maximal effect.

The nature of this assay: qHTS Assay for Lipid Storage Modulators in Drosophila S3 Cells.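 On cell number change: cells counted by Cell Tracker Red CMTPX staining in the red channel.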 On lipid storage change, negative = inhibition: on the % scale 0 is the no-effect control and ±100 the full control effect. The conditions noted are these: BODIPY lipid droplet fluorescence, 18-24 h, cells fed with added oleic acid; cell number change: measured here: cell count max response; series mostly up to 46.1 µM; lipid storage change, negative = inhibition: at the top concentration. Put shortly:
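Drosophila S3 cells loaded with oleic acid (400 uM, as added) and compounds at several concentrations; lipid droplets imaged by 488-nm laser-scanning cytometry, 500–530 nm intensity and object ratio to cell channel. Percent activity normalized to 20 uM Triacsin C.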
In general terms: Quantitative high-throughput screening tests each substance at several concentrations.
As for `COc1ccc(/C=C/C(=O)c2ccc(O)cc2)cc1`, the “lipid storage change, negative = inhibition” value was 0.146% (inactive) and the cell number change is -13.4%.
On to `COc1ccccc1N(C)S(=O)(=O)c1ccc(C(=O)O)cc1`, for which the “lipid storage change, negative = inhibition” value is -19.5% (inactive) and the cell number change is -4.33%.
As to `COc1ccc(NC(=O)/C=C/c2ccc(Br)o2)cn1`, the “lipid storage change, negative = inhibition” value was 0.369% (inactive) and the cell number change was 2.5%.
Take `O=C(Nc1cccc(O)c1)c1ccc(NC(=O)C2CCCO2)cc1` (centres undefined): the call was inactive and the cell number change is -1.32%.
Turning to `COc1cccc(CNC(=O)c2cc(C3CC3)nc3c2cnn3C(C)C)c1`, the “lipid storage change, negative = inhibition” value was -14.5% (inactive) and the cell number change turned out to be 5.87%.
On the same counts, the results for `Cc1ccccc1NC(=S)NC(C)CCc1ccccc1` (centres undefined) are -12% (inactive) and -4.86%.
On to `COc1ccc(-c2nc(SC(C)C(=O)Nc3ccc(NC(C)=O)cc3)n[nH]2)cc1` (centres undefined), for which the call was inactive and the cell number change was 32.4%.
In the case of `CC(C)NCCOCCSc1ccc(Cl)cc1`, the Potency is 20.6 µM (active) and the cell number change is -7.67%.
`CCOC(=O)C1CCN(c2cc3c(cc2NC(=O)c2ccccc2)n(C)c(=O)n3C)CC1`: the Potency was 3.66 µM (active).
`O=C(NCN1CCc2ccccc2C1)c1ccccc1`: the “lipid storage change, negative = inhibition” value is 3.53% (inactive) and the cell number change is 0.788%.
For `Cc1c(NC(=O)Nc2ccc([N+](=O)[O-])cc2)c(=O)n(-c2ccccc2)n1C`, the “lipid storage change, negative = inhibition” value was -3.7% (inactive) and the cell number change came to -0.0298%.
Regarding `CN(C)c1ccc(/C=N/NC(=O)c2ccc(CN3C(=O)c4cccc5cccc3c45)cc2)cc1`, the “lipid storage change, negative = inhibition” value is 13% (inactive) and the cell number change was 10.4%.
Take `O=C(CCl)N1c2ccccc2SCC1c1ccccc1` (centres undefined): the Potency was 1.03 µM (active) and the cell number change is -4.27%.
Turning to `CCOC(=O)c1sc(NC(=O)CCc2ccccc2)nc1C`, the result was inactive and the cell number change was 3.17%.
`O=C(Nc1ccc(F)cc1)c1cccc(C(=O)Nc2ccc(F)cc2)c1`: the Potency was 0.231 µM (active) and the cell number change is 22.5%.
On to `O=C(CSc1nnc(Cn2c(=O)sc3ccccc32)n1-c1ccccc1)N1CCCC1`, for which the “lipid storage change, negative = inhibition” value is 4.03% (inactive) and the cell number change is -5.75%.
`CSCc1ccc(C(=O)NC2CC(C)(C)Cc3c2cnn3-c2ccc(F)cc2)o1` (centres undefined): the Potency is 25.9 µM (active) and the cell number change was found to be -25.2%.
Regarding `Cc1ccc(NC(=O)c2cccnc2)cc1S(=O)(=O)N(C)C`, the “lipid storage change, negative = inhibition” value is -15% (inactive) and the cell number change is 5.29%.
Turning to `CCOC(=O)c1c(NC(=O)CN2C(=O)NC3(CCCCC3C)C2=O)sc(C)c1C` (centres undefined), the “lipid storage change, negative = inhibition” value is 1.6% (inactive) and the cell number change was determined as -4.46%.
On the same counts, the results for `Cc1cc(C)cc(NC(=O)CN2CCN(c3ncccn3)CC2)c1` are -4.58% (inactive) and 8.39%.
For `COc1cc(/C=C2\SC(=S)N(CCC(=O)Nc3ccccc3O)C2=O)cc(OC)c1OC`, the “lipid storage change, negative = inhibition” value was -14.3% (inactive).
Still for that read-out and setting: with `CCCCc1c(O)nc2sccn2c1=O` the figure was 15.8% (inactive).
For `Cc1ccc(C)c(SCC(=O)NCc2ccco2)c1`, the “lipid storage change, negative = inhibition” value is 4.45% (inactive) and the cell number change stood at -4.84%.
Turning to `COCCn1c(=O)[nH]c2cc(C(=O)N3CCN(c4ccccc4F)CC3)ccc2c1=O`, the Potency is 11.6 µM (active) and the cell number change worked out at -14.1%.
On to `COc1ccc(-c2cc(C(=O)N3CCN(c4ccccc4F)CC3)c3ccccc3n2)c(OC)c1`, for which the Potency is 3.26 µM (active) and the cell number change is -25.7%.
Consider `CCCCC(O)(CCCC)C(=O)NN(C(=O)OC)c1ccccc1`, for which the “lipid storage change, negative = inhibition” value is 8.53% (inactive) and the cell number change is 0.36%.
`O=C(CSc1nnc(-c2ccncc2)n1CC1CCCO1)Nc1ccccc1Cl` (centres undefined): the “lipid storage change, negative = inhibition” value is 6.87% (inactive) and the cell number change was 2.31%.
For `Cc1ccccc1NC(=O)/C=C/c1cccs1` the same measures were -3.06% (inactive) and -15.7%.
For `CCOc1ccccc1N(CC(=O)OC)S(=O)(=O)c1ccccc1`, the “lipid storage change, negative = inhibition” value was 20.8% (inactive) and the cell number change came out at 1.61%.
On to `N#C/C(=C\c1cccc([N+](=O)[O-])c1)c1nnc2n1CCCCC2`, for which the Potency is 4.11 µM (active).
Regarding `COCCNc1nc(-c2ccccc2)nc2ccccc12`, the “lipid storage change, negative = inhibition” value is 3.19% (inactive) and the cell number change came to -1.08%.
Consider `CCC1CN(C(=O)N2CCC(C(=O)NCc3ccc(C)o3)CC2)c2ccccc2O1` (centres undefined), for which the molecule was called inactive.
Regarding `O=C(CNC(=O)c1cccc(-n2cnnn2)c1)Nc1ccc(F)c(F)c1`, the “lipid storage change, negative = inhibition” value is 4.76% (inactive) and the cell number change was determined as 0.376%.
For `Cc1cc(OCCCn2cnc3ccccc3c2=O)ccc1[N+](=O)[O-]` the same measures were 20.5% (inactive) and 0.141%.
Consider `N/C(Cc1ccc([N+](=O)[O-])cc1)=N\OC(=O)c1ccc(Br)o1`, for which the “lipid storage change, negative = inhibition” value was 6.27% (inactive) and the cell number change worked out at 10.2%.
Consider `O=C(COC(=O)c1cccc(C(=O)OCC(=O)NC2CCCCC2)n1)NC1CCCCC1`, for which the Potency is 20.6 µM (active) and the cell number change was found to be -17.1%.
Turning to `O=C(CSc1nnc(-c2ccccc2F)o1)N1CCCC1`, the Potency was 23.1 µM (active) and the cell number change is 22.6%.
In the case of `COC(=O)/C=C1\NCCNC1=O`, the “lipid storage change, negative = inhibition” value was -11.5% (inactive) and the cell number change was 9.92%.
On the same counts, the results for `CC(C)=CC(O)C/C(C)=C/COc1ccc2ccc(=O)oc2c1` (centres undefined) are 5.31% (inactive) and -2.96%.
As to `O=C(NCCN1CCN(C(=O)c2ccc([N+](=O)[O-])cc2)CC1)C(=O)NCc1ccccc1`, the molecule was called inactive and the cell number change was -7.25%.
For the molecule `O=C1CC(C(=O)Nc2ccc(C(=O)O)cc2)C(c2ccccc2)O1` (centres undefined), the “lipid storage change, negative = inhibition” value was -2.1% (inactive) and the cell number change was found to be -9.22%.
Take `CCCCNC(=O)/C(C#N)=C/c1ccc(C(=O)OC)cc1`: the “lipid storage change, negative = inhibition” value is -11.1% (inactive) and the cell number change was -26.3%.
Regarding `COc1ccc(-c2noc(C3CCCN(C(=O)c4ccc(C)cc4)C3)n2)cc1` (centres undefined), the “lipid storage change, negative = inhibition” value was 4.74% (inactive) and the cell number change was 10.5%.
`CCOc1ccc2nc(CN3CCN(Cc4ccsc4)C(CCO)C3)ccc2c1` (centres undefined): the “lipid storage change, negative = inhibition” value is -13.8% (inactive) and the cell number change turned out to be 3.37%.
For `Cc1oc2c(c1C(=O)NC(Cc1c[nH]c3ccccc13)C(=O)O)CCCC2` (centres undefined) the same measures were 6.04% (inactive) and 18%.
For the molecule `CC(=O)c1ccc(NC(=O)c2ccc(CSc3ccccc3)o2)cc1`, the “lipid storage change, negative = inhibition” value is 15.1% (inactive) and the cell number change was 3.7%.
Regarding `N#C/C(=C\C1=C(N2CCOCC2)C(=C/c2cccc([N+](=O)[O-])c2)/CC1)C(=O)Nc1ccccc1F`, the Potency is 2.06 µM (active) and the cell number change is 1.41%.
